MEKK2 WT-MEK5: raises or lowers MEK5 binding to wildtype human MEKK2 PB1 domain; Q9Y2U5; bead flow cytometry, Alexa488-MEK5 binding to MEKK2 WT; actives lie on both sides; binding response (% of control), % at 10 µM; 290,000 compounds, 1.1% hits; AID 1531; in the data active means binding response below about 67% or above about 130%
MEKK2mut PB1 HTS: signal of MEK5 binding to mutant human MEKK2 PB1 domain; percent response, % at 10 µM; bead flow cytometry, Alexa488-MEK5 binding to MEKK2 mutant; 290,000 compounds, 0.35% hits; AID 1530; in the data active means percent response above about 24%, passing the limit was not always enough
MEKK3 PB1 HTS: modulators (inhibitors or enhancers) of MEK5 binding to human MEKK3 PB1 domain | Q99759 | bead-based flow cytometry, Alexa488-MEK5 binding to MEKK3; actives lie on both sides; 0 = blocked by unlabeled MEK5, 100 = vehicle | binding response (% of control), % at 10 µM | 290,000 compounds, 1.4% hits | AID 1529;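 active means binding response more than 3 SD above or below the average of its plate-row segment, actives on both sides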;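 further: Alexa488 bead fluorescence after subtracting the streptavidin-only scavenger bead signal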
dFosB act-1: enhances mouse delta FosB homodimer DNA binding; P13346; purified delta FosB, TAMRA-CDK5 oligo fluorescence polarization; percent of positive-control signal above neutral wells; activation, % at 25 µM; 340,000 compounds, 0.99% hits;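 active means mean activation above about 17%, with every replicate also reaching it, limit read from the data, passing the limit was not always enough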
FID counter: counter-screen for HCV NS3 helicase inhibitors: DNA intercalator displacement; DNA fluorescent intercalator displacement, fluorescence; inhibition, % at 7.9 µM; 290,000 compounds, 0.17% hits; AID 1845; in the data active means inhibition above about 37%;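 further: higher means more ethidium bromide displaced from hairpin DNA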
dFosB act-2: delta FosB (mouse) homodimer activation | shares compounds with dFosB act-1 | purified delta FosB, TAMRA-CDK5 oligo fluorescence polarization; normalised: neutral wells 0, positive control 100 | activation, % at 24.9 µM | 2,400 tested, under 10 active | AID 588690;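 active means highest replicate activation at or above 34% and every replicate reaching that threshold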;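 further: higher polarization means more probe DNA bound by delta FosB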
Of the large screens only hits and unclear results are named; the others gave an inactive call (follow-up assays come after a bar, where shown); [ ] = another dose, or the depositor's remark. Most compounds without a hit are left out; they make up all but 2.9% or so of the library.

C#CCNC(=O)C1=C[C@H](c2coc3ccccc3c2=O)[C@@H](CCCO)[C@H](OCC)O1	none
S=C1Nc2ccccc2Sc2ccc(Cl)cc21	dFosB act-1 33.6 | dFosB act-2 inactive
O=C(NCCc1ccccc1)c1cc(=O)c2ccccc2o1	none
O=C(Nc1ccc(Br)cc1)c1cc(-c2ccc3c(c2)OCO3)on1	dFosB act-1 25 | dFosB act-2 inactive
COCCN(C(=O)c1cc(-c2ccncc2)nc2ccccc12)c1c(N)n(CC(C)C)c(=O)[nH]c1=O	none (no result: MEKK2 WT-MEK5, MEKK2mut PB1 HTS, MEKK3 PB1 HTS, FID counter)
COc1ccccc1/C=C/C(=O)NC(=S)Nc1ccccn1	none
CCCCCN(C(=O)CCC(=O)OCc1ccc(C(C)C)cc1)c1c(N)n(CCCC)c(=O)[nH]c1=O	none (no result: MEKK2 WT-MEK5, MEKK2mut PB1 HTS, MEKK3 PB1 HTS, FID counter)
CCN(CC)S(=O)(=O)c1ccc(N2CCCC2)c(NC(=O)Cc2cc(OC)c(OC)c(OC)c2)c1	none
CC1Sc2ccc(S(=O)(=O)CCC(=O)NC3CCCC(C)C3C)cc2NC1=O (configuration not stated)	none
CCN1/C(=C\C=C2\C(=O)N(c3ccccc3)C(=S)N2C)Sc2ccccc21	MEKK2 WT-MEK5 44[inhibitor], MEKK3 PB1 HTS 75[inhibitor], dFosB act-1 28 | dFosB act-2 inactive
COc1ccc(/C=C(\NC(=O)c2ccc([N+](=O)[O-])cc2)C(=O)N2CCOCC2)cc1	none
CC1CCC(C(=O)NC(C(=O)NCCc2ccc(S(N)(=O)=O)cc2)C(C)C)CC1 (configuration not stated)	dFosB act-1 21 | dFosB act-2 inactive
Cc1cc(OCC(=O)Nc2sc3c(c2C#N)CC(C)(C)NC3(C)C)c(C(C)C)cc1Cl	dFosB act-1 62 | dFosB act-2 inactive
COc1c(Cl)cc(Cl)cc1CNCCO	none
CCOc1ccc(C2c3[nH]c4ccccc4c3C[C@H]3C(=O)N(C4CC4)CC(=O)N23)cc1OC (some centres not stated)	none
Fc1ccc(Nc2nc(-c3ccncc3)nc3ccccc23)cc1F	dFosB act-1 89 | dFosB act-2 inactive
Cc1ccc(CNC(=O)Cn2c(=O)n(-c3ccccc3)c(=O)c3sccc32)cc1	dFosB act-1 21 | dFosB act-2 inactive
Cc1cccc(C(=O)OCC(=O)c2c(C)[nH]c3ccccc23)c1O	dFosB act-1 28 (no result: MEKK2 WT-MEK5, MEKK2mut PB1 HTS, MEKK3 PB1 HTS, FID counter) | dFosB act-2 inactive
CC(C)(C)c1cc(C(=O)Nc2ccc(F)cc2)n(Cc2ccc(F)cc2)n1	none
Nc1nc(N)c2c(ccc3nccc32)[nH]1	dFosB act-1 35.7 | dFosB act-2 inactive
COc1ccc(N(CC(=O)Nc2ccc3c(c2)OCCO3)S(=O)(=O)c2c(C)noc2C)cc1	dFosB act-1 36.9 (no result: MEKK2 WT-MEK5, MEKK2mut PB1 HTS, MEKK3 PB1 HTS) | dFosB act-2 inactive
O=C(CN1C(=O)NC2(CCCC2)C1=O)N1CCc2ccccc2C1	none
Cc1nn(Cc2ccc(Cl)cc2)c(C)c1NC(=O)c1cc(-c2ccc3c(c2)OCO3)on1	dFosB act-1 58 | dFosB act-2 inactive
CCOc1ccc(N(Cc2cc3cc(C)ccc3[nH]c2=O)S(=O)(=O)c2ccccc2)cc1	none
COc1ccc(OC)c(NC(=O)COC(=O)/C=C/c2ccc(Cl)cc2)c1	none
COC(=O)c1ccc(Nc2ncnc3c2cnn3-c2cccc(C)c2)cc1	dFosB act-1 45 | dFosB act-2 inactive
CCC(=O)N1CCN(c2ccc(NC(=O)COc3ccc(CC)cc3)cc2)CC1	none
COc1ccc2oc(C(=O)Nc3nc4ccc(S(C)(=O)=O)cc4s3)c(C)c2c1	dFosB act-1 61.0 (no result: MEKK2 WT-MEK5, MEKK2mut PB1 HTS, MEKK3 PB1 HTS, FID counter) | dFosB act-2 inactive
O=c1cc(CSc2nnnn2-c2ccccc2)nc(Nc2ccc(F)cc2)[nH]1	dFosB act-1 26 | dFosB act-2 inactive
Cc1ccc(S(=O)(=O)NCCC(=O)OCC(=O)N2CCCC2=O)cc1C	none (no result: MEKK2 WT-MEK5, MEKK2mut PB1 HTS, MEKK3 PB1 HTS, FID counter)
CCCn1c(=S)[nH]c2cc(C(=O)N3CCN(C4CCCCC4)CC3)ccc2c1=O	none
O=C(Cn1nnc(-c2ccc(CN3CCOCC3)cc2)n1)Nc1nc(-c2ccccc2)cs1	dFosB act-1 25 | dFosB act-2 inactive

Assay outcomes from PubChem BioAssay.
